This passage reports growth results from PubChem BioAssay (NCI).

Among the test systems are HCT-15 colon; HT29 colon; SNB-75 CNS; SNB-19 CNS; U251 CNS; PC-3 prostate; SK-MEL-5 melanoma; UACC-62 melanoma; SK-MEL-28 melanoma; SK-MEL-2 melanoma; EKVX NSCLC; SN12C renal; UO-31 renal; TK-10 renal; ACHN renal; CAKI-1 renal; A498 renal; CCRF-CEM leukemia; MOLT-4 leukemia; LOX IMVI melanoma.
Holding throughout (assay): NCI-60 one-dose screen, 48 h (100 = growth as untreated, 0 = no growth, -100 = all killed)
Holding throughout (conditions): 10 µM unless noted

SMILES strings stand for the structures. About 83,000 compounds went through this panel and 20% of them were active in at least one assay; those are over-represented in the sample as a whole.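 96-well plates, one dose, 48 hours. Percent growth reported; active if below 10.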 A number with no mark means an inactive call. Active and inactive are the calls of the source.

For `Cn1c(SCC(=O)c2ccc(Br)cc2)nc2ccccc2c1=O`, the growth with HCT-15 colon is 99.5%; with HT29 colon, 101%; with SNB-75 CNS it was 94.3%; with SNB-19 CNS, 100%; in the assay with U251 CNS it was 103%; with PC-3 prostate, 96.5%. The growth with SK-MEL-5 melanoma was 92.5%; with UACC-62 melanoma it was 77.5%; with SK-MEL-28 melanoma it was 97.3%; in the assay on SK-MEL-2 melanoma, 102%; in the assay on EKVX NSCLC it was 82.2%; with SN12C renal it was 96.6%. The growth with UO-31 renal was 75.9%; in the assay with TK-10 renal it was 117%; in the assay with ACHN renal, 96.1%; with CAKI-1 renal, 85.4%; in the assay on A498 renal, 92.7%; in the assay with CCRF-CEM leukemia, 91.9%. Moreover, the growth with MOLT-4 leukemia was 99%.

As for `O=C(Nc1ccc(Cl)c(C(F)(F)F)c1)Nc1ccc2oc(=O)ccc2c1`, the growth with HCT-15 colon is 16.6%; with HT29 colon, 65.4%; with SNB-75 CNS it was 58.6%; with SNB-19 CNS it was 28.5%; with U251 CNS, 31.3%; with PC-3 prostate, 10.6%. Also, the growth in the assay with SK-MEL-5 melanoma is 41.4%; in the assay on UACC-62 melanoma it was 27.9%; in the assay on LOX IMVI melanoma it was 1.96% (active); with SK-MEL-2 melanoma, 71.2%; in the assay on EKVX NSCLC, 35.2%; in the assay on SN12C renal it was 31.9%. Moreover, the growth is 31.3% in the assay with UO-31 renal; 70.4% with TK-10 renal; 10.2% with ACHN renal; 36.1% in the assay with CAKI-1 renal; 33% in the assay with A498 renal; 25.5% in the assay on CCRF-CEM leukemia. Moreover, the growth with MOLT-4 leukemia is 28.2%.

Take `CCOC(=O)c1c(NC(=O)c2ccc(C(F)(F)F)cc2)sc2c(CN3CCN(C)CC3)c(O)ccc12`: the growth in the assay on HCT-15 colon was -72.9% (active); in the assay with HT29 colon, -52.1% (active); in the assay with SNB-75 CNS, 63.8%; in the assay with SNB-19 CNS, -27.3% (active); in the assay on U251 CNS it was -88% (active); in the assay with PC-3 prostate, -79% (active). Also, the growth was 64.4% in the assay on SK-MEL-5 melanoma; 28.8% with UACC-62 melanoma; -93.1% (active) in the assay on LOX IMVI melanoma; 44.8% with SK-MEL-2 melanoma; 21.5% in the assay with EKVX NSCLC; -75.7% (active) with SN12C renal. For the same compound, the growth with UO-31 renal was -93.6% (active); in the assay on TK-10 renal, -71.2% (active); in the assay with ACHN renal, -89.4% (active); with CAKI-1 renal it was -66% (active); in the assay with A498 renal, -6.72% (active); in the assay on CCRF-CEM leukemia, -24.6% (active). Moreover, the growth in the assay with MOLT-4 leukemia is -36.5% (active).

Regarding `Cc1ccc(/C(N)=N/C(N)=N/c2nc3ccccc3s2)cc1`, the growth in the assay with HCT-15 colon was 52.2%; with HT29 colon it was 110%; in the assay on SNB-75 CNS, 96.5%; in the assay on SNB-19 CNS, 95.3%; with U251 CNS, 82%; with PC-3 prostate it was 63.5%. Moreover, the growth in the assay with SK-MEL-5 melanoma was 91%; in the assay on UACC-62 melanoma, 91.9%; in the assay with LOX IMVI melanoma it was -17% (active); in the assay with SK-MEL-2 melanoma, 114%; with EKVX NSCLC, 67.7%; with SN12C renal, 60.2%. In addition, the growth in the assay with UO-31 renal is 87%; in the assay with TK-10 renal it was 136%; in the assay with ACHN renal it was 66.8%; in the assay on CAKI-1 renal, 76.8%; with CCRF-CEM leukemia, 78.9%; in the assay with MOLT-4 leukemia it was 75.9%.

In the case of `O=C(/C=C/c1cccc(C(F)(F)F)c1)Nc1cccc(C(F)(F)F)c1`, the growth in the assay on HCT-15 colon is 14.9%; with HT29 colon, 51.5%; in the assay on SNB-75 CNS, 97.5%; in the assay on SNB-19 CNS, 81.9%; with U251 CNS it was 26.9%; with PC-3 prostate, 18.9%. Also, the growth in the assay on SK-MEL-5 melanoma was 89.1%; in the assay on UACC-62 melanoma, 84.5%; in the assay with SK-MEL-28 melanoma, 65.4%; in the assay on SK-MEL-2 melanoma, 76.8%; with EKVX NSCLC it was 50.1%; in the assay on SN12C renal it was 83.1%. Further, the growth is 47.7% in the assay with UO-31 renal; 53.5% in the assay with TK-10 renal; 70.1% with ACHN renal; 34.1% in the assay on CAKI-1 renal; 54.3% in the assay with A498 renal; 31.7% in the assay on CCRF-CEM leukemia. Further, the growth in the assay with MOLT-4 leukemia was 35.8%.

With `CCCCCCOC(=O)c1cc(-c2ccc(F)cc2)nc2ccccc12`, the growth in the assay with HCT-15 colon was 94.8%; in the assay with HT29 colon, 96.3%; in the assay with SNB-75 CNS it was 69.9%; in the assay on SNB-19 CNS it was 92.6%; with U251 CNS, 101%; in the assay with PC-3 prostate, 94.2%. The growth with SK-MEL-5 melanoma was 99.7%; with UACC-62 melanoma, 79%; in the assay on SK-MEL-28 melanoma, 107%; with SK-MEL-2 melanoma it was 101%; in the assay on EKVX NSCLC, 96.8%; in the assay with SN12C renal, 95%. Further, the growth in the assay with UO-31 renal is 86.6%; in the assay with TK-10 renal it was 118%; in the assay with ACHN renal, 100%; with CAKI-1 renal it was 90.3%; with A498 renal, 76.4%; in the assay on CCRF-CEM leukemia, 95.8%. Moreover, in the assay on MOLT-4 leukemia, the growth was 97.2%.

Regarding `O=c1c2cc(-c3ccc(F)cc3F)ccc2n(Nc2ccccc2)c(=O)n1-c1cccc(C(F)(F)F)c1`, the growth is 11.4% in the assay on HCT-15 colon; 59.3% in the assay on HT29 colon; -8.2% (active) with SNB-75 CNS; 11.5% in the assay on SNB-19 CNS; 9.58% (active) with U251 CNS; 1.28% (active) in the assay with PC-3 prostate. Moreover, the growth in the assay on SK-MEL-5 melanoma is -53.7% (active); with UACC-62 melanoma, 10.9%; with SK-MEL-28 melanoma it was 29.5%; in the assay on SK-MEL-2 melanoma, -11.2% (active); in the assay with EKVX NSCLC, 6.49% (active); with SN12C renal, 3.98% (active). The growth in the assay with UO-31 renal is 4.59% (active); in the assay with TK-10 renal, 11.3%; with ACHN renal, 2.25% (active); with CAKI-1 renal it was -10.6% (active); with A498 renal, -18.1% (active); in the assay on CCRF-CEM leukemia, 15.5%. Further, the growth in the assay with MOLT-4 leukemia is 6.73% (active).
